Measured values published in PubChem BioAssay AID708 (SRMLSC, 2007).
Fewer than 10 of roughly 65,000 compounds were called active.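 How the source made its calls: active means at 10 µM dose, initial 340 nm absorbance at least 2 fold that of control wells; inactive means change under 2 fold.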 Not all results are given here.

Assay: A340 optical interference by library compounds – biochemical, MLSMR library, data from PS, PMK, MK assays, artefact control, profiling panel (AID 708);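 further: initial absorbance extrapolated from kinetic A340 decline of NADH oxidation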
Conditions: compound absorbance at 340 nm, fold over control; at 10 µM; hits give high values

Fold change, inactive:
O=C(c1cnn2ccccc12)N1CCc2ccccc21 1.12, CCOc1ccc(Cn2nnc(C(=O)Nc3ccc(OC)cc3OC)c2N)cc1 0.98, COc1ccc(NC(=O)c2cccc(NC(=O)c3ccco3)c2)c(OC)c1 1.07, O=C(NCCc1ccccn1)c1ccc(COc2ccccc2)o1 0.98, CCOC(=O)C1CCN(C(=O)Nc2ccc(Cl)cc2)CC1 1.01, COc1cccc(N(CC(=O)NC2CCCC2)C(=O)Cn2nnc(-c3ccc(C)cc3)n2)c1 1.01, Cc1nc(SCC(=O)Nc2cc(C)on2)c2c3c(sc2n1)CCCC3 1.02, CC1CCN(Cc2nc3c(c(=O)n(C)c(=O)n3C)n2CCc2ccccc2)CC1 0.98, NC(=O)COc1ccc2c3c(c(=O)oc2c1)CCCCC3 1.15, CCc1cc(=O)oc2cc(OCC(=O)N3CCCc4ccccc43)ccc12 1.08, CCOC(=O)N1CCC(NC(=O)CCc2cn(C)c3ccccc23)CC1 0.98, Cc1ccnc(N2C(=O)c3ccccc3C2Nc2ccc3c(c2)OCCO3)c1 (stereo not drawn) 1.06, CCOc1ccc(-c2cn(S(=O)(=O)c3cccc4nsnc34)nc2N)cc1 0.98, c1ccc(-n2ncc3c2ncn2c(CSc4nc5ccccc5s4)nnc32)cc1 1.06, c1ccc2c(CNn3cnnc3)cccc2c1 1.05, Cc1ccc(C(=O)NCC2CCCO2)o1 (stereo not drawn) 1.04, CCn1c(CSc2nncn2-c2ccc(OC)cc2)nc2cc(S(=O)(=O)N(C)C)ccc21 0.96, CC(C)(O)C#Cc1ccc(C(=O)N2CCC(C(N)=O)(N3CCCCC3)CC2)cc1 1.04, CCN(CC)S(=O)(=O)c1ccc2nc(COC(=O)c3n[nH]c4ccccc34)[nH]c2c1 1.03, COc1cccc(-c2nnc(NC(=O)c3ccc(S(=O)(=O)N(CC(C)C)CC(C)C)cc3)o2)c1 1.06, CC12COC3(C(=O)Nc4ccc(Cl)cn4)CC1CCC32C (stereo not drawn) 1.04, Cc1nc(N2CCCC2C(=O)O)c2oc3ccccc3c2n1 (stereo not drawn) 1.02, CCCCN(CC)CCCNC(=O)CS(=O)(=O)Cc1nc(-c2cccc(OC)c2)oc1C 1, CC(=O)Nc1cccc(Oc2cc(C#N)c(C#N)cc2N2CCOCC2)c1 1.1, Cn1c2ccccc2c2c(C(=O)N3CCN(c4ccc(F)cc4)CC3)cn(C3CCCC3)c(=O)c21 1.05, COc1ccc(CCNS(=O)(=O)c2ccc(C(=O)NCc3ccco3)cc2)cc1OC 0.99, Cc1ccc(S(=O)(=O)NC(C)C(=O)Nc2ccccc2C(=O)N2CCCC2)cc1 (stereo not drawn) 0.96, COc1ccc(-n2nnnc2SCC(=O)c2ccc(OC)c(OC)c2)cc1 1.03, Cn1cnc2c1c(=O)n(Cc1c(Cl)cccc1Cl)c(=O)n2C 1.04, Cc1cc(C(=O)NCCCc2ccccc2)no1 1, COc1ccc(C(=O)Cn2nnc(-c3ccc(N4CCOCC4)cc3)n2)cc1OC 1, CCOc1cccc(-c2nn3c(-c4ccccn4)nnc3s2)c1 1.01, O=C(CN1CCN(C(=O)c2ccco2)CC1)Nc1ccc(Cl)c(C(F)(F)F)c1 1
